# According to PubChem BioAssay (Tox21):
# A number with no mark means an inactive call. The source made the active and inactive calls. The call rests on the fitted dose curve.
# Biological target: Muscarinic acetylcholine receptor M1 (Homo sapiens) (UniProt P11229)
# Assay: Cholinergic receptor muscarinic 1 (CHRM1) small molecule agonists, cell-based qHTS assay (AID 1963589); further: nearly all actives have a fitted effect of over 35% in size
# Details: CHRM1-CHO cells, agonist mode, calcium flux fluorescence; series mostly up to 76.8 µM; activation: at the top concentration
# Procedure, shortened: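 qHTS, 15-point titration, 3 independent runs: compounds pin-transferred onto dye-loaded CHRM1-CHO cells (human M1), calcium fluorescence followed every second to detect agonism.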
# On the % scale 0 is the no-effect control and ±100 the full control effect.
# Chain of Muscarinic acetylcholine receptor M1 (Homo sapiens) (P11229 whole entry, looked up): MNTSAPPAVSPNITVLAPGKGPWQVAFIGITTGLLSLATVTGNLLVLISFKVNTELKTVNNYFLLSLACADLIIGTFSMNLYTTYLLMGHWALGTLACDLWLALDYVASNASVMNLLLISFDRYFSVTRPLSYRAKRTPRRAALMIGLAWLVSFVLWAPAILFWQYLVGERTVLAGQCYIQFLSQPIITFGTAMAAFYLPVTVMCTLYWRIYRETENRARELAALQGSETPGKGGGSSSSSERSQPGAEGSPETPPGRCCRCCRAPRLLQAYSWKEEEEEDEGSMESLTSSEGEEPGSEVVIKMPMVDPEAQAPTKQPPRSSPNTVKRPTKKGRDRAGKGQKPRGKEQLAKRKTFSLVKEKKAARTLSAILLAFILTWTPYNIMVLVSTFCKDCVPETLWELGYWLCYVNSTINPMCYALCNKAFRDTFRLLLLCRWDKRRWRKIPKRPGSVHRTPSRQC
SMILES,activation,Potency
N#CCCO,-0.39%,
C=CCSSCC=C,-0.154%,
N#Cc1ccc(Cl)cc1,0.278%,
C=CCc1cc(OC)c2c(c1)OCO2,-0.95%,
c1ccc(-c2cccc(-c3ccccc3)c2)cc1,,inactive
c1ccc(NNc2ccccc2)cc1,,inactive
O=c1[nH]c2ccccc2n1C1CCN(CCCC(c2ccc(F)cc2)c2ccc(F)cc2)CC1,15.4%,
CCCCCCCCCCn1cc[n+](C)c1,,inactive
OCCSSCCO,0.172%,
CCN,-1.59%,
N#Cc1ccc(O)cc1,0.0178%,
O=NN(c1ccccc1)c1ccccc1,,inactive
COC(=O)Nc1cccc(OC(=O)Nc2cccc(C)c2)c1,,inactive
CC(Br)C(=O)O (stereo not drawn),,inactive
O=S1OCC2C(CO1)C1(Cl)C(Cl)=C(Cl)C2(Cl)C1(Cl)Cl (stereo not drawn),,inactive
ClC1=C(Cl)C2(Cl)C3C(Cl)C(Cl)CC3C1(Cl)C2(Cl)Cl (stereo not drawn),,inactive
ClC(Cl)(Cl)Br,,inactive
CCN(CC)Cc1nccn1-c1ccc([N+](=O)[O-])cc1C(=O)c1ccccc1Cl,0.045% [at 35.3 µM],
Cl/C=C/CCl,0.157%,
CCCCCCCCSC(=O)Oc1cc(Cl)nnc1-c1ccccc1,-0.207%,
Cc1ccc(N)cc1N,,inactive
[O-][Cl+]O,0.195%,
OCCOc1ccccc1,,inactive
CC(C)Nc1ccc(Nc2ccccc2)cc1,-0.901%,
O=C(CCN1CC1)OCC(CO)(COC(=O)CCN1CC1)COC(=O)CCN1CC1,0.862%,
CC(C)(C)C(O)(CCc1ccc(Cl)cc1)Cn1cncn1 (stereo not drawn),,inactive
CC1COC2(c3ccccc3Cl)c3cc(Cl)ccc3NC(=O)CN12 (stereo not drawn),-0.607% [at 35.3 µM],
CC(C)(C)OOC(C)(C)CCC(C)(C)OOC(C)(C)C,-0.0164%,
